From PubChem BioAssay
A selection: hits, their analogues and other compounds. The true share with any hit is near 12%.
G9a block = qHTS Assay for Inhibitors of Histone Lysine Methyltransferase G9a. Histone-lysine N-methyltransferase EHMT2 (Homo sapiens), Q96KQ7. G9a H3K9 monomethylation, AlphaScreen, 2 h. Potency, µM (top dose mostly 102 µM), inactives show top-dose activity, negative = inhibition, usual class: inhibitors. hit rate 8.8% among 350,000. AID 504332, 2011; note: % is set by controls: 0 for no effect and ±100 for the full control effect; nearly all actives have a fitted effect of over 75% in size
Target sequence (Q96KQ7 913-1193 limits assumed): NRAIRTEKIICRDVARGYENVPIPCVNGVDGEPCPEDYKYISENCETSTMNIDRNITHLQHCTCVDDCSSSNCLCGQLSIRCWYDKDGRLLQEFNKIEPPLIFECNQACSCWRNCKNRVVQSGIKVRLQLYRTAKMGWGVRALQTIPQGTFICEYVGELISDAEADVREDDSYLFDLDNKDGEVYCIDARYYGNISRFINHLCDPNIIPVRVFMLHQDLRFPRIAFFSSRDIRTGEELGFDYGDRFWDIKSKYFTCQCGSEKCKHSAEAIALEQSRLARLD
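Compounds were preincubated with 20 nM G9a for 15 min, after which biotinylated H3K9 peptide (500 nM) and SAM (20 uM) started a 2 h room-temperature reaction. Monomethylated product was quantified by antibody-based AlphaScreen chemiluminescence.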
Sfp PPTase inh = qHTS Assay for Inhibitors of Bacillus subtilis Sfp phosphopantetheinyl transferase (PPTase) | 4'-phosphopantetheinyl transferase ffp (Bacillus subtilis), Q9F4F7 | Biochemical Sfp PPTase activity, qHTS | Potency, µM, for the others: largest response in the series, negative = inhibition, actives largely listed as inhibitors | hit rate 3.5% among 310,000 | AID 1490, 2009;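 note: the enzyme is Sfp with the accession as filed and its product quenches rhodamine fluorescence; 0% = enzyme reaction without inhibitor and -100% = no enzyme wells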
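After 15 min at room temperature with compound, 15 nM Sfp received 5 uM rhodamine-CoA plus 12.5 uM BHQ-2-ybbR (50 mM Hepes pH 7.6, 10 mM MgCl2). Rate came from the fluorescence difference over 30 min, ex 525/em 598 nm.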
L3MBTL1 inh = qHTS Assay for the Inhibitors of L3MBTL1; AlphaScreen L3MBTL1–H3K9me1 peptide binding; AID 485360, 2010; hit rate 0.66% among 230,000; Lethal(3)malignant brain tumor-like protein 1 (Homo sapiens), Q9Y468; Potency, µM (highest dose often 57.1 µM), for the others: top-dose activity, negative = inhibition, most hits filed as inhibitors; note: % is set by controls: 0 for no effect and ±100 for the full control effect; nearly all actives have a fitted effect of over 60% in size
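L3MBTL1 (50 nM) pre-complexed 30 min with biotinylated H3(1-15)K9me1 peptide (75 nM), then compounds added for 30 min at room temperature; AlphaScreen streptavidin donor/nickel chelate acceptor beads (10 ug/mL final) read after 30 min dark incubation.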
HP1b chromo inh = HTS for Inhibitors of HP1-beta Chromodomain Interactions with Methylated Histone Tails; hit rate 0.56% among 390,000; Chromobox protein homolog 1 (Homo sapiens), P83916; Potency, µM (titrated, usually from 114 µM), for the others: top-dose activity change, negative = inhibition, actives largely listed as inhibitors; AID 540317, 2011; AlphaScreen HP1-beta / biotin-H3K9me3 peptide binding; note: nearly all actives have a fitted effect of over 70% in size
Target sequence (P83916 whole entry, looked up): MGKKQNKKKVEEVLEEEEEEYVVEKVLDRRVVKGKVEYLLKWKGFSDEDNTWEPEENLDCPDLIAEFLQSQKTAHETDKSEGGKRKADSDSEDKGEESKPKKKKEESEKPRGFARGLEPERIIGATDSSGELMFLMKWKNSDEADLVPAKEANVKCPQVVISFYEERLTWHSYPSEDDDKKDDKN
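HP1-beta protein (50 nM final) preincubated 30 min at room temperature with biotinylated H3(1-18)K9me3 peptide (50 nM) in PBS pH 7.4, 0.01% Tween-20, then compound added for 30 min. AlphaScreen streptavidin donor/nickel chelate acceptor beads (10 ug/mL final), 30 min dark, luminescence read.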
JMJD2A Tudor inh = qHTS Assay for Inhibitors of JMJD2A-Tudor Domain; Lysine-specific demethylase 4A (Homo sapiens), O75164; AlphaScreen JMJD2A-Tudor / H3K4me3 peptide binding; Potency, µM (highest dose often 114 µM), inactives show at the highest dose activity change, negative = inhibition, hits mostly inhibitors; hit rate 4.4% among 390,000; note: % is set by controls: 0 for no effect and ±100 for the full control effect; nearly all actives have a fitted effect of over 50% in size
BAZ2B block = qHTS Assay for Inhibitors of BAZ2B; Potency, µM (highest dose often 114 µM), inactives show at the highest dose activity change, negative = inhibition, actives largely listed as inhibitors; Bromodomain adjacent to zinc finger domain protein 2B (Homo sapiens), Q9UIF8; hit rate 4.4% among 360,000; AlphaScreen BAZ2B-H3K14Ac peptide displacement; AID 504333, 2011; note: % is set by controls: 0 for no effect and ±100 for the full control effect; nearly all actives have a fitted effect of over 60% in size
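AlphaScreen luminescence quantifies BAZ2B engagement of H3K14Ac peptide; the protein and biotinylated peptide are both at 50 nM final, buffer PBS pH 7.4 with 0.01% Tween-20, all steps at room temperature.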
Numbers without * were called inactive; ? = inconclusive; . = no result given; ! = a repeat was not active; [ ] = remark or other dose. Calls come from the whole dose curve; as a rule, active = well fitted curve in the direction sought with a large enough effect; inconclusive = small, poorly fitted or top-dose-only effect, or another doubt; inactive = no such curve, though single readings can be large; an effect the other way counts as inactive or inconclusive. Potency is the fitted concentration of half-maximal effect.

SMILES	G9a block	Sfp PPTase inh	L3MBTL1 inh	HP1b chromo inh	JMJD2A Tudor inh	BAZ2B block
COc1cccc(/C=C2\SC(=S)N(CCCC(=O)Nc3ccc(C(=O)O)cc3)C2=O)c1	.	-11%	.	-9%	?	?
COC1=C/C(=C/c2c(N)n3nc(CC(=O)N4CCCC4)sc3nc2=O)C=CC1=O	?	4%	.	17%	-34%	-19%[57.1 µM]
O=C(NC(=S)N1CCN(C/C=C/c2ccccc2)CC1)c1c(F)cccc1F	?	13%	3%	13%	-16%	-29%
COC(=O)c1ccc(CN2CCN(CC=C(C)C)C(CCO)C2)cc1 (stereo unspecified)	45µM*	14%	0%	41%	5%	?
COc1cc(/C=C/C(=O)OC(C)C(=O)NC2CCCCC2C)cc(Cl)c1OC (stereo unspecified)	-43%	.	-4%	16%	-14%	11%
CCN(CC)C(=O)C(C(=O)c1cccc([N+](=O)[O-])c1)n1cc(Cl)ccc1=O (stereo unspecified)	-27%	4%	14%	15%	-20%	4%
Nc1c(C(=O)NCc2ccco2)sc2nc(N3CCOCC3)c3c(c12)CCCC3	?	13µM*	21%	27%	-35%	12%
O=C(CSc1nc(-c2cccs2)nc2cc(=O)[nH]n12)Nc1cccc(C(F)(F)F)c1	53%[59 µM]	.	.	33%	-19%	50µM*
COc1cccc(Nc2ncc3nc(-c4ccccc4)c(=O)n(Cc4cccs4)c3n2)c1	-6%[0.501 µM]	23%	.	.	.	.
CCc1ccc(NC2CC(=O)N(CCc3ccc(OC)c(OC)c3)C2=O)cc1 (stereo unspecified)	50µM*	2%	-8%	?	?	-26%
O=[N+]([O-])c1ccc(N2CCCCC2)cc1	11%	7%	-14%	13%	-19%	-26%
O=c1oc2ccccc2c(O)c1C=Nc1cccnc1	50µM*	20%	-4%	-12%	?	-23%
NS(=O)(=O)c1ccc(NC(=S)NC(=O)c2ccc(Br)o2)cc1	?	56µM*	-1%	-17%	-26%[11.4 µM]	-17%
CN(C)[C@@H]1CCC[C@@H]1OC(=O)C(c1ccccc1)c1ccccc1	13µM*	?	-1%	?	1.1µM*	35µM*
CCOC(=O)c1c(N2C(=O)Nc3cc(Cl)c(Cl)cc3N2O)sc2c1CCCCC2	.	-6%	-13%	?	79µM*	?
Cc1ccc(Cc2c(C)nc3nc(SCC(=O)NCCCN4CCCCCC4)nn3c2C)cc1	35µM*	-6%	.	-23%	-30%	?
O=C(Cn1nnc(-c2cccc(C(F)(F)F)c2)n1)NCc1ccc(F)cc1	-21%[59 µM]	.	.	4%	-10%	-20%
CCN(C(=O)CCS(=O)(=O)c1cc2[nH]c(=O)c(=O)[nH]c2cc1C)c1ccccc1	-28%[59 µM]	.	.	31%	-3%	-14%
COc1cccc(Cn2c(=O)n(Cc3ccccc3)c(=O)c3c2c2cc(OC)ccc2n3C)c1	-1%[59 µM]	.	.	26%	8%	-5%
Cc1ccc(NC(=O)COc2cccc(/C=C3\SC(=S)N(CCC(=O)O)C3=O)c2)cc1Cl	2%[59 µM]	-19%	.	-5%	-32%[11.4 µM]	45µM*
Cc1ccc(NC(=O)CN2CCN(C)CC2)cc1Br	.	-34%	-7%	?	5.6µM*	50µM*
Cc1ccc2cc(C(c3nnnn3C(C)(C)C)N3CCCC3)c(=O)[nH]c2c1C (stereo unspecified)	32µM*	45µM*	-4%	.	.	-29%
COc1ccc(CN2CCSc3sccc3C2=O)cc1	20%	-2%	.	35%	-9%	0%
S=c1[nH]c2ccc(Cl)cc2s1	1.1µM*	-4%	-4%	-6%	?	-22%
Cc1nc2ccccn2c1/C(O)=C1\C(=O)C(=O)N(CCN2CCOCC2)C1c1ccncc1 (stereo unspecified)	?	5%	5%	2%	25µM*	?
SMILES	G9a block	Sfp PPTase inh	L3MBTL1 inh	HP1b chromo inh	JMJD2A Tudor inh	BAZ2B block
COc1ccc(C(=O)N/N=C(/C)c2ccc(N3CCCCC3)cc2)cc1	20%[59 µM]	-2%	-4%	8%	50µM*	2%
Cc1nn(CCc2n[nH]c(=S)n2C)c(C)c1Br	?	11%	.	21%	7.1µM*	-2%
O=C(N/C(=C\c1ccco1)C(=O)N1CCCC1)c1cccs1	?	?	-2%	-1%	-6%	5%
CCC(=O)/C=C1/Sc2ccc(OC)cc2N1CC	0%[59 µM]	-11%	-3%	35%	-16%	7%[57.1 µM]
CCC(C)c1ccccc1N1CC(C(=O)N(C)CC(=O)Nc2cccc(F)c2)CC1=O (stereo unspecified)	1%[0.501 µM]	.	-10%	32%	4%	-15%
COc1cc(Cl)ccc1NC(=O)COc1ccccc1C(=O)N1CCN(c2ccc(O)cc2)CC1	10µM*	?	-17%	?	?	-6%
CC1=NN(c2ccccc2)C(=O)/C1=C/c1cccs1	32µM*	-20%	?	?	40µM*	16µM*
O=C(CC1OC(=O)c2ccccc21)Nc1ccc(Cl)c(S(=O)(=O)N2CCCCC2)c1 (stereo unspecified)	14µM*	.	-5%	3%	-22%	1%
COc1ccc(C2NC(=O)C(C#N)=C(S)N2c2cccc(C)c2)cc1OC (stereo unspecified)	40µM*	32µM*	5%	23%	-18%[57.1 µM]	-35%
N#CC1=C(S)N(c2ccc(F)cc2)C2(CCCCC2)NC1=O	35µM*	20µM*	7%[11.4 µM]	38%	-11%	?
CCOC(=S)N/C(=N\S(=O)(=O)c1ccc(C)cc1)c1ccccc1	7.9µM*	22µM*	1%	?	-28%	7%
Cc1ccc2cc(C(c3nnnn3C3CCCC3)N3CCN(c4ccc(F)cc4)CC3)c(=O)[nH]c2c1 (stereo unspecified)	11µM*	35µM*	-5%	15%	-8%	-8%
COc1cc(/C=C/C(=O)OCC(=O)N(C)CC(=O)Nc2ccc(F)cc2)ccc1OC(F)F	-8%[59 µM]	.	1%	32%	-18%	8%
CCN(C(=O)CSc1nnc(-c2cccs2)n1CC)C1CCS(=O)(=O)C1 (stereo unspecified)	20%[59 µM]	19%	.	9%	-2%	-15%
CN(C)CCN(C(=O)C1CCN(S(=O)(=O)c2cccs2)CC1)c1nc2c(F)cccc2s1	?	.	2%	-3%	-15%	?
Cc1cccc(N2CCN(C(=S)Nc3ccc4nc5n(c(=O)c4c3)CCCCC5)CC2)c1C	-5%	4%	51%	25%	-6%	-12%
COC(=O)c1cc(S(=O)(=O)NCc2ccccc2)c[nH]1	-5%	24%	4%	31%	-3%	0%
COc1cc(OC)c(NC(=O)c2ccc3c(c2)N(Cc2ccc(C)cc2)CCS3)cc1Cl	1%[59 µM]	.	.	51%	-6%	-12%
COC(=O)c1ccc(CO/N=C/c2ccccc2OC)cc1	191%	-15%	.	175%	162%	144%
O=C(N=C1SC2CS(=O)(=O)CC2N1Cc1ccc(Cl)cc1)C1CC1 (stereo unspecified)	-7%	23%	.	43%	-5%	-2%
